92 compounds from publication PMC4336329 (PLoS ONE, 2015) can be followed below.

Screen size: about 310,000 compounds; about 14,000 (4.5%) showed an effect of 50% or more. Effects have a minus sign here. The sample as a whole holds a higher share of strong results than the screen did.
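Also: peak tail current of the secondary pulse compared with the same well before compound.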

For the assay, the target named is human ether-à-go-go-related gene (hERG) potassium channel (human, UniProt Q12809). The experiment in a line: primary screen, population patch clamp on CHO cells stably expressing hERG; higher = less effect of the substance.
human ether-à-go-go-related gene (hERG) potassium channel, sequence (Q12809 whole entry, looked up): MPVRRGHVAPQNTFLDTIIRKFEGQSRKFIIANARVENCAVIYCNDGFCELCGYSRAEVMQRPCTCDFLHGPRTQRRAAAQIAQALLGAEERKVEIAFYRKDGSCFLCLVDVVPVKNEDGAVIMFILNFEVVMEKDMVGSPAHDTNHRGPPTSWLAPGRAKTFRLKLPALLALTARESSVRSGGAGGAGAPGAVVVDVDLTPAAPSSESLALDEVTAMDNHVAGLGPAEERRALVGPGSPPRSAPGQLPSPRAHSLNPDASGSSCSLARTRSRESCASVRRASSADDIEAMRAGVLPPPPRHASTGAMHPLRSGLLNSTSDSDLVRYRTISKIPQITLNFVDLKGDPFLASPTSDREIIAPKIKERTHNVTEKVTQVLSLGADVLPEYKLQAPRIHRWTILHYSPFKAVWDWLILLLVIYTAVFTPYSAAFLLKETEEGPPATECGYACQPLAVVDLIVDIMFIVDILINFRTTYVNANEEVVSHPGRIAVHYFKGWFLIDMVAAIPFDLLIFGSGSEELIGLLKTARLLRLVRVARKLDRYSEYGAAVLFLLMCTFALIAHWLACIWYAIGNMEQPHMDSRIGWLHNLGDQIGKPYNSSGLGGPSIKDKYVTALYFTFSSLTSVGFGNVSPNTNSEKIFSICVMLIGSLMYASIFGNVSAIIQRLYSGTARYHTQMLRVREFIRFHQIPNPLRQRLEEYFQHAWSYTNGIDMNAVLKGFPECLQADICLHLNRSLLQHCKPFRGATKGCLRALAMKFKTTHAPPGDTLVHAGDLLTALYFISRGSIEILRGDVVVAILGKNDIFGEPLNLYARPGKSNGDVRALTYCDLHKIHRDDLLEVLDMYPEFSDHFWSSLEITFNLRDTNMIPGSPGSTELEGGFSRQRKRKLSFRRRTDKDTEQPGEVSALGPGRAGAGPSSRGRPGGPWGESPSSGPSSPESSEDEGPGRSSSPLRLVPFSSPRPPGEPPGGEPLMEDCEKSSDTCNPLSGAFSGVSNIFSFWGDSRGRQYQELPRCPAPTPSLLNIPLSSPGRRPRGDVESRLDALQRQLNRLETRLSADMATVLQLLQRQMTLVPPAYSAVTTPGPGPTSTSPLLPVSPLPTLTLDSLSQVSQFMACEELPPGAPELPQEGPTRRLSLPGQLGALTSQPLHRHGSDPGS
`O=C(C[n+]1ccccc1)c1ccc(-c2ccccc2)cc1.[Br-]`: the “hERG current change (%, negative = inhibition) at 10uM” value was -21.4%. As for `CN(Cc1ccccc1)C1CCN(Cc2ccccc2[N+](=O)[O-])CC1.O=C(O)C(=O)O`, the “hERG current change (%, negative = inhibition) at 10uM” value was -59.6%. `CCCS(=O)(=O)N1CCCC(C(=O)NCCN2CCOCC2)C1` (centres unmarked): the “hERG current change (%, negative = inhibition) at 10uM” value is 13.7%. Then `COc1cccc(OCc2cc(C(=O)N3CCN(c4ccccc4OC)CC3)no2)c1`, with 6.19%. As for `CCS(=O)(=O)N1CCC(C(=O)c2ccc(Cl)cc2)CC1`, the figure is -47.3%; as for `Cc1nc(SCc2nc3ccccc3[nH]2)c2oc3ccccc3c2n1`, 1.04%; as for `O=C(CSc1cc([N+](=O)[O-])cc(S(=O)(=O)Cc2ccccc2)c1)NC1CC1`, -9.88%. Then `CC(=O)Nc1ccc(NC(=O)c2c(-c3ccccc3Cl)noc2C)cc1`, with 5.89%; and `Cc1cccc(C(=O)Nc2ccccc2SCC2CSc3nc4ccccc4c(=O)n32)c1` (centres unmarked), with -80.4%; and `N#C/C(=C\c1ccc(O)c(O)c1)C(=O)NCCCc1ccccc1`, with -1.59%. As to `O=[N+]([O-])c1ccc2c(c1)C(N1CCOCC1)/C(=C/COc1ccc(F)cc1)O2` (centres unmarked), the “hERG current change (%, negative = inhibition) at 10uM” value is reported as -26%. Then `C/C(=N\NC(=O)CN1CCN(S(=O)(=O)c2ccc(C)cc2)CC1)c1ccc(O)cc1`, with -6.97%; and `CC1(c2ccc(OC(F)F)cc2)NC(=O)N(CC(=O)Nc2ccccc2)C1=O` (centres unmarked), with -51.3%. Then `CCN(CC(=O)NCc1cccs1)S(=O)(=O)c1ccccc1Cl`, with -11.3%. As for `CCCn1c(SCCC(=O)O)nc2ccccc21`, the figure is 8.62%; as for `O=C(c1ccc(S(=O)(=O)c2ccccc2Cl)c([N+](=O)[O-])c1)N1CCN(Cc2ccccc2)CC1`, -25.3%; as for `COC(=O)N/N=C/c1ccc(-c2cccc(Cl)c2)o1`, -3.5%.

Consider `COc1ccc(OCC(=O)Nc2ccc3c(c2)OCO3)cc1`, for which the “hERG current change (%, negative = inhibition) at 10uM” value stood at -0.489%. Then `O=C(c1cnc2n(c1=O)CCS2)N1CCN(c2ccc([N+](=O)[O-])cc2)CC1`, with -63%. As for `O=C(COc1ccc2ccccc2c1)Nc1ccccc1C(=O)O`, the figure is 26.6%; as for `CCn1ccnc1CN1CCCC(C(=O)c2cc(F)ccc2OC)C1` (centres unmarked), -33%. With `CCOc1ccc2nc(N3CCC(C(=O)N4CCN(C5CCCCC5)CC4)CC3)sc2c1`, the “hERG current change (%, negative = inhibition) at 10uM” value was found to be -46.1%. As to `COCCOC(=O)C1=C(C)OC(N)=C(C#N)C1c1ccc2c(c1)OCO2` (centres unmarked), the “hERG current change (%, negative = inhibition) at 10uM” value came out at -0.292%. As for `CC(=O)c1ccc(NC(=O)CSc2nnc(-c3ccncc3)n2C2CC2)cc1`, the “hERG current change (%, negative = inhibition) at 10uM” value amounted to -5.46%.

Turning to `CC(NC(=O)c1nn(C)c2c1CS(=O)(=O)c1ccccc1-2)c1ccccc1` (centres unmarked), the “hERG current change (%, negative = inhibition) at 10uM” value was -13.1%. As to `O=C(Nc1cccc(-c2cccc(F)c2)c1)C1CCN(C2CCC2)CC1`, the “hERG current change (%, negative = inhibition) at 10uM” value is recorded as -71.5%.

For `O=c1cc(CSc2nnc(-c3cccnc3)n2-c2ccccc2F)nc2sccn12`, the “hERG current change (%, negative = inhibition) at 10uM” value is listed as -4.15%. As for `COC(=O)c1ccc(COC(=O)Cc2n[nH]c(=O)c3ccccc23)cc1`, the figure is -1.24%; as for `Cc1cccc(C)c1Nc1c(-c2ccc(N3CCOCC3)cc2)nc2ncccn12`, -19%; as for `COc1cccc(OC)c1OCCN1CCN(C(c2ccccc2)c2ccccc2)CC1`, -72.7%. Then `O=C(c1ccccc1)c1ccccn1`, with 2.58%; and `CCCS(=O)(=O)N1CCCC(C(=O)NCCCN2CCN(c3ccc(F)cc3)CC2)C1` (centres unmarked), with -59.5%; and `O=c1nc(N2CCOCC2)ccn1-c1nc(-c2ccccc2)oc1-c1ccccc1`, with -9.71%. As for `O=C(O)C(NS(=O)(=O)c1cccc2nsnc12)c1ccccc1` (centres unmarked), the figure is 16.1%.

With `O=C(COc1ccccc1)N1CCN(C2CC3CCC2C3)CC1` (centres unmarked), the “hERG current change (%, negative = inhibition) at 10uM” value amounted to 7.39%. Then `O=C(c1ccco1)N1CCN(C(=O)c2cnn(-c3ccc(Cl)cc3)c2C2CCNCC2)CC1`, with 15%. As for `CC1CCC(C(=O)c2c(O)c3ccccc3oc2=O)CC1` (centres unmarked), the figure is 15.9%. Then `O=C(NCCCN1CCc2ccccc2C1)C1CCN(c2nnc(-n3cccc3)s2)CC1`, with -55.6%; and `CN(CC(=O)Nc1ccc(Cl)c(C(F)(F)F)c1)C(=O)Cc1n[nH]c(=O)c2ccccc12`, with -16.2%; and `CCc1cc2ccc(C)cc2nc1SCC(=O)N1CCN(C(=O)c2ccco2)CC1`, with -56%. Turning to `COc1ccc(F)cc1C(=O)C1CCCN(Cc2ccc(Sc3nncn3C)o2)C1` (centres unmarked), the “hERG current change (%, negative = inhibition) at 10uM” value came out at 12.6%.

Take `CCOC(=O)Cc1csc(NC(=O)Cc2ccc(Cl)cc2)n1`: the “hERG current change (%, negative = inhibition) at 10uM” value came out at -15.1%.

As to `CC(C)OC(=O)c1cc(NC(=O)C2C3C=CC(O3)C2C(=O)O)cc(C(=O)OC(C)C)c1` (centres unmarked), the “hERG current change (%, negative = inhibition) at 10uM” value came to -1.28%. Then `COc1ccc(OCc2nnc(SCC(=O)NCc3ccco3)o2)cc1`, with -14.4%; and `Cc1ccc(C(CNS(=O)(=O)c2ccc(F)cc2)N2CCN(C)CC2)cc1` (centres unmarked), with -58.3%. As for `Cn1c(=O)cc(OCCCC(=O)NCc2ccc(F)cc2Cl)c2ccccc21`, the figure is -15.1%. Then `Clc1ccc2c(c1)C(N1CCNCC1)Cc1ccccc1S2.O=C(O)/C=C\C(=O)O` (centres unmarked), with -54.3%; and `Cc1ccc(CNC(=O)CSc2nc3c(sc4ccccc43)c(=O)n2CCCN2CCCC2)cc1`, with -82.8%; and `O=C(NCCc1ccccc1)/C(=C/c1ccco1)c1ccccc1`, with -13.8%. As to `O=C(Cn1c(=O)oc2ccccc21)Nc1ccccc1C(F)(F)F`, the “hERG current change (%, negative = inhibition) at 10uM” value turned out to be 21.6%. As for `NC(=O)Cn1cc(C(=O)COc2ccccc2)c2ccccc21`, the figure is -3.45%; as for `CCCCNC(=O)Nc1ccc(Br)cn1`, -16.2%; as for `COc1ccc(CN2CCC(C(=O)NCCc3ccc(OC)c(OC)c3)CC2)c(OC)c1`, -29.9%. As for `c1ccc(-c2nc3ccccc3nc2N2CCOCC2)cc1`, the figure is -54.7%; as for `O=C(Cc1c(F)cccc1Cl)NCCc1c[nH]c2ccccc12`, 8.99%. As for `CCn1cc(CN2CCC(C(=O)Nc3cccc(-c4cscn4)c3)CC2)cn1`, the figure is -15.4%.

Turning to `O=C(NCCNS(=O)(=O)c1ccccc1)N1CCOCC1`, the “hERG current change (%, negative = inhibition) at 10uM” value is reported as 18.3%. Then `S=C(NCCc1ccccc1)Nc1ccc(Br)cn1`, with 3.98%; and `Cc1nc2cc(NC(=O)N3CCCC3)ccc2n1C`, with -1.21%; and `Cn1cc(-c2ccccc2C(=O)O)c(=O)c2cc(Cl)ccc21`, with 20.9%.

As for `C[C@H](CCC(=O)NCC(=O)[O-])[C@H]1CC[C@H]2[C@@H]3[C@H](O)C[C@@H]4C[C@H](O)CC[C@]4(C)[C@H]3C[C@H](O)[C@]12C.O.[Na+]`, the “hERG current change (%, negative = inhibition) at 10uM” value is -21.4%. Then `Cc1ccc(C)c(NC(=S)N(CCc2ccncc2)C(C)C)c1`, with -42.1%. Then `CN(C)CCN(C(=O)c1ccc(C(=O)c2ccccc2)cc1)c1nc2cc3c(cc2s1)OCO3.Cl`, with 3.43%.

As for `Cc1ccc(NC(=O)CCN2CCC(Cc3ccccc3)CC2)cc1`, the “hERG current change (%, negative = inhibition) at 10uM” value is on record as -75.1%. Consider `CCOC(=O)c1ccc(N=c2sc(C(=O)OC)cc(=O)n2CCCN2CCOCC2)cc1.Cl`, for which the “hERG current change (%, negative = inhibition) at 10uM” value is listed as -16.9%. For `COC(=O)[C@H](Cc1ccccc1)NC(=O)N1CCCCC1`, the “hERG current change (%, negative = inhibition) at 10uM” value is on record as 9.93%.

On to `Cc1nn(C(C)C(=O)NCc2ccccc2F)c(=O)c2nn(-c3ccccc3)c(C)c12` (centres unmarked), for which the “hERG current change (%, negative = inhibition) at 10uM” value turned out to be 13.8%.

In the case of `Cc1ccc2c(c1)nnc1nnc(SCC(=O)O)n12`, the “hERG current change (%, negative = inhibition) at 10uM” value worked out at 3.45%. As for `CCN(CC)C(=O)CSc1nnc2sc3ccccc3n12`, the figure is 14.8%; as for `Cc1ccc(S(=O)(=O)N2CCN(CC(=O)N/N=C\c3ccncc3)CC2)cc1`, -66.8%.

For the compound `COCCn1c(Cc2ccccc2)nnc1SCC(=O)N1CCCCC1C` (centres unmarked), the “hERG current change (%, negative = inhibition) at 10uM” value is given as 7.49%. Then `COC(=O)c1cc2c(cc1NC(=O)CSCCc1ccccn1)OCO2`, with 7.82%; and `COc1cc(C(c2c(C)n(C)n(-c3ccccc3)c2=O)c2c(C)n(C)n(-c3ccccc3)c2=O)cc(Br)c1O`, with 13.7%; and `Cl.Clc1ccc(OCCCN2CCc3ccccc3C2)c(Br)c1`, with -34.8%. As for `O=C(CNCc1cccs1)Nc1cc(S(=O)(=O)N2CCCC2)ccc1Cl`, the figure is -52%; as for `CCOc1ccccc1NS(=O)(=O)c1ccc2c(c1)NC(=O)CCS2`, -46%.

For the compound `CCOC(=O)C1CCN(C(=O)COc2ccc(Cl)cc2C)CC1`, the “hERG current change (%, negative = inhibition) at 10uM” value turned out to be -46.1%. Then `CC(NC(=O)CSc1nnc(-c2cc3cc(Cl)ccc3o2)n1C)c1ccccc1` (centres unmarked), with -12%. Consider `O=C(c1ccco1)N1CCN(C(=O)C2CC(c3ccc(F)cc3)=NO2)CC1` (centres unmarked), for which the “hERG current change (%, negative = inhibition) at 10uM” value was -72.5%.

`COc1ccc(N2CCN(CC(O)COc3c(OC)cccc3OC)CC2)cc1.Cl` (centres unmarked): the “hERG current change (%, negative = inhibition) at 10uM” value is -35.3%. As for `CCCn1c2c(c(=N)c3c1CCC3)CCC2.I`, the figure is 7.05%; as for `Cn1c(=O)n(C)c2cc(NC(=O)COc3ccc(F)cc3)ccc21`, -41.8%; as for `CCCCNc1nc(-c2ccccc2)nc(-n2ccnc2)n1`, 12.2%.

As for `CCSc1ccc([C@@H]2[C@H]3C(=O)N(C)C(=O)[C@H]3[C@]3(C(=O)OC)CCCCN23)cc1OC.O=C(O)C(F)(F)F`, the “hERG current change (%, negative = inhibition) at 10uM” value is -8.41%.

For `CCCn1c2ccccc2c2cnn(CC(=O)N3CCOCC3)c(=O)c21`, the “hERG current change (%, negative = inhibition) at 10uM” value is recorded as -13.7%. Then `N#Cc1ccccc1OCC(=O)OCCCOC(=O)COc1ccccc1C#N`, with 10.1%; and `Cn1c(=O)c2c(nc(CN3CCN(C(=O)c4ccco4)CC3)n2CCCO)n(C)c1=O`, with -27.6%. Then `C/C(=N\NC(=O)c1cc(-c2cccnc2)nc2ccccc12)c1ccccc1O`, with 0.355%; and `COc1ccc(NC(=O)CSc2c3c(nc4ccccc24)CCCC3)c(OC)c1`, with -47.5%. As for `O=C(c1cccc(S(=O)(=O)N2CCOCC2)c1)N1CCN(C/C=C/c2ccccc2)CC1`, the figure is -46.3%; as for `CN1CCN(c2nc(N)cc(=O)[nH]2)CC1`, 15.2%. With `COc1ccccc1C(=O)NC1CC2CCC(C1)N2Cc1ccccc1` (centres unmarked), the “hERG current change (%, negative = inhibition) at 10uM” value is listed as -20.4%.
